Measurements as given in PubChem BioAssay (Tox21).
The source made the active and inactive calls. A call without a number means that no potency is given here. Unless noted, calls come from the whole dose curve; as a rule, active = well fitted curve in the direction sought with a large enough effect in the repeat runs; inconclusive = weak or mixed curves; inactive = no such curve, though single readings can be large; an effect the other way counts as inactive or inconclusive. Non-standard residues stand in square brackets, D forms with d. Residues, ends and D or L forms follow the SMILES beside them. Orn = NCCC[C@H](N)C(=O)O

Experiments:
[1] = qHTS assay to test for compound auto fluorescence at 535 nm (green) in HEK293 cells (AID 720680)
[2] = qHTS assay to test for compound auto fluorescence at 460 nm (blue) in HEK293 cell free culture (AID 720681)
In short: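 Test compounds were pinned into cell-free culture medium (DMEM with 10% FBS) and fluorescence was read directly at Ex/Em 405/460 nm. Signals were expressed as fluorescence equivalents of triamterene, with DMSO vehicle as control.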

[3] = qHTS assay to test for compound auto fluorescence at 535 nm (green) in HEK293 cell free culture (AID 720682)
In short: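 Cell-free medium (DMEM, 10% FBS) receives compound or DMSO by pintool. Plate read directly at Ex 485/Em 535 nm. Signal converted to fluorescein equivalency.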

[4] = qHTS assay to test for compound auto fluorescence at 590 nm (red) in HEK293 cell free culture (AID 720683)
In short: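 Tox21 10K library compounds were pinned into cell-free DMEM with 10% FBS and fluorescence was read at excitation 540 nm. Activity is expressed as Rose Bengal sodium equivalency.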

[5] = qHTS assay to test for compound auto fluorescence at 590 nm (red) in HepG2 cell free culture (AID 720684)
In short: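 Measured in medium alone (MEM containing 10% FBS) following pintool addition of compound; emission at 590 nm with 540 nm excitation, referenced to Rose Bengal sodium.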

[6] = qHTS assay to test for compound auto fluorescence at 460 nm (blue) in HepG2 cell free culture (AID 720685)
In short: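 Compound (23 nL) or DMSO pinned into cell-free MEM with 10% FBS; blue fluorescence read at 405/460 nm excitation/emission, expressed as auto-fluorescence equivalency to triamterene.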

[7] = qHTS assay to test for compound auto fluorescence at 535 nm (green) in HepG2 cell free culture (AID 720686)
[8] = qHTS assay to test for compound auto fluorescence at 460 nm (blue) in HepG2 cells (AID 720687)
In short: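 Cells (2,000/well in MEM with 10% FBS) attached overnight at 37 C, then were exposed to compound or DMSO for 1 hr at 37 C, 5% CO2. Fluorescence read at Ex/Em 405/460 nm, expressed as triamterene-equivalent signal.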

[9] = biological target: Glucocorticoid receptor (Homo sapiens) (UniProt P04150); test: qHTS assay to identify small molecule agonists of the glucocorticoid receptor (GR) signaling pathway (AID 720691; active = well fitted activation curve with a large enough effect in the signal ratio in the repeat runs, not every such curve was filed as active; inconclusive = weak or mixed curves, or effect the other way; inactive = no such curve, though single readings can be large or run the other way; the % refers to the signal ratio; note: potency is the fitted concentration of half-maximal effect); conditions: GR-bla HeLa, beta-lactamase reporter ratio, 18 h; activation: at 62.4 µM (top of the series)
In short: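 Beta-lactamase reporter activity, read as fluorescence intensity, was measured in GR-bla HeLa cells exposed to compounds for 18 h at 37 C and then loaded with LiveBLAzer B/G FRET substrate for 2 h at room temperature.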

[10] = qHTS assay to identify small molecule antagonists of the glucocorticoid receptor (GR) signaling pathway - cell viability counter screen (AID 720693); note: nearly all actives have a fitted effect of over 55% in size; note: potency is the fitted concentration of half-maximal effect
[11] = qHTS assay for identifying genotoxic compounds that show differential cytotoxicity against isogenic chicken DT40 cell lines with known DNA damage response pathways - wild type cell line (AID 743012); note: nearly all actives have a fitted effect of over 60% in size; note: potency is the fitted concentration of half-maximal effect
In short: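 Quantitative HTS on parental DT40 cells: 40 h compound treatment at 37 C/5% CO2, with viability then determined by CellTiter-Glo luminescence. Values serve as the DNA repair-proficient reference for differential cytotoxicity.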

[12] = qHTS assay for identifying genotoxic compounds that show differential cytotoxicity against isogenic chicken DT40 cell lines with known DNA damage response pathways - Rev3 mutant cell line (AID 743014); note: nearly all actives have a fitted effect of over 55% in size; note: potency is the fitted concentration of half-maximal effect
[13] = qHTS assay for identifying genotoxic compounds that show differential cytotoxicity against isogenic chicken DT40 cell lines with known DNA damage response pathways - Rad54/Ku70 mutant cell line (AID 743015); note: nearly all actives have a fitted effect of over 60% in size; note: potency is the fitted concentration of half-maximal effect
[14] = qHTS assay to identify small molecule antagonists of the androgen receptor (AR) signaling pathway - cell viability counter screen (AID 743033; note: nearly all actives have a fitted effect of over 45% in size; note: potency is the fitted concentration of half-maximal effect)
[15] = qHTS assay to identify small molecule antagonists of the androgen receptor (AR) signaling pathway using the MDA cell line - cell viability counter screen (AID 743041; note: nearly all actives have a fitted effect of over 45% in size; note: potency is the fitted concentration of half-maximal effect)
In short: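 Viability counter screen run alongside the AR antagonist reporter: cells seeded 5 h before compound, R1881 added, 16 h incubation at 37C without CO2, fluorescent CellTiter-Fluor signal quantified.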

[16] = biological target: Glucocorticoid receptor (Homo sapiens) (UniProt P04150); test: qHTS assay to identify small molecule antagonists of the glucocorticoid receptor (GR) signaling pathway (AID 720692; active = well fitted inhibition curve with a large enough effect in the signal ratio in the repeat runs, not every such curve was filed as active; inconclusive = weak or mixed curves, or effect the other way; inactive = no such curve, though single readings can be large or run the other way; the % refers to the signal ratio)
In short: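 Fluorescence from cleaved LiveBLAzer B/G FRET substrate reports GRE-driven beta-lactamase in HeLa cells; compounds are tested against 5 nM dexamethasone (final) over 18 h at 37 C, substrate incubation 2 h at room temperature.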

Glucocorticoid receptor (Homo sapiens), sequence (P04150 whole entry, looked up): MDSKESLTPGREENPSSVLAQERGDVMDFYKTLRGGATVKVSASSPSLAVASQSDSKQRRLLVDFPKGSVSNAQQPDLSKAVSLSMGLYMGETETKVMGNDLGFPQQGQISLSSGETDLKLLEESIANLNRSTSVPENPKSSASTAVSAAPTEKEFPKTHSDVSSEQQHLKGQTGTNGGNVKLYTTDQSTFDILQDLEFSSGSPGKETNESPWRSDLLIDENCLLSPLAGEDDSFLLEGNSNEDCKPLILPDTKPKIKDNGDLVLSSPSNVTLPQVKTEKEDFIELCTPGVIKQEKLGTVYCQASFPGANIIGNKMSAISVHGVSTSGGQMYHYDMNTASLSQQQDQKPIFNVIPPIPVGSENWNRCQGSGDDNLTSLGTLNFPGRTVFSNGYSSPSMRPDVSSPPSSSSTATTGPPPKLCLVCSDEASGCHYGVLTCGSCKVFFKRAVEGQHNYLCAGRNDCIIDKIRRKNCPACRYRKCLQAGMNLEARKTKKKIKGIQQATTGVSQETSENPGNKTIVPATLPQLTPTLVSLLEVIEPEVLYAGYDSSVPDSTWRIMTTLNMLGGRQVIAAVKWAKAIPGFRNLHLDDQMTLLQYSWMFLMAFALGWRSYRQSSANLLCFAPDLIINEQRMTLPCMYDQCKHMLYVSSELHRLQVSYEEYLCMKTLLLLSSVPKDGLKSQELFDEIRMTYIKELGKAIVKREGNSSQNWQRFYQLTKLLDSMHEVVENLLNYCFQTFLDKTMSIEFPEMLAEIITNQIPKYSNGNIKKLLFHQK

Compound | outcome [1] | Potency [2] | outcome [3] | outcome [4] | outcome [5] | Potency [6] | Potency [7] | Potency [8] | Potency [9] | Potency [10] | Potency [11] | Potency [12] | Potency [13] | Potency [14] | Potency [15] | Potency [16]
CC(=O)OCC(=O)[C@@]1(O)CC[C@H]2[C@@H]3CCC4=CC(=O)CC[C@]4(C)C3=CC[C@@]21C | inactive | inactive | inactive | inactive | inactive | inactive | inactive | inactive | inactive | inactive | inactive | inactive | inactive | inactive | inactive | 
OCC1(CO)COC(C(Cl)(Cl)Cl)OC1 | inactive | inactive | inactive | inactive | inactive | inactive | inactive | inactive | inactive | inactive | inactive | inactive | inactive | inactive | inactive | 
O=C1CCC(c2ccccc2)(C2CCN(Cc3ccccc3)CC2)C(=O)N1 (configuration not stated) | inactive | inactive | inactive | inactive | inactive | inactive | inactive | inactive | inactive | inactive |  | inactive |  | inactive | inactive | 
Cc1cc(Br)ccc1NC(=O)CCl | inactive | inactive | inactive | inactive | inactive | inactive | inactive | inactive | inactive | 43600 nM (active) | 5450 nM (active) | 5450 nM (active) | 1540 nM (active) | 24500 nM (active) | 48600 nM (active) | 
SC1CCCCC1 | inactive | inactive | inactive | inactive | inactive | inactive | inactive | inactive | inactive |  | inactive | inactive | inactive | inactive |  | 
CC(=O)Nc1ccc(OC(C)=O)cc1 | inactive | inactive | inactive | inactive | inactive | inactive | inactive | inactive | inactive |  | inactive | inactive | inactive | inactive | inactive | inactive
CC(C)(S)C(=O)N[C@@H](CS)C(=O)O | inactive | inactive | inactive | inactive | inactive | inactive | inactive | inactive | inactive |  | inactive | inactive | inactive | inactive | inactive | inactive
CC(O)(c1ccc(Cl)cc1)c1ccc(Cl)cc1 | inactive | inactive | inactive | inactive | inactive | inactive | inactive | inactive | inactive |  |  |  |  |  | inactive | 
C=CC[N+]1([C@H]2C[C@H]3[C@@H]4CC[C@H]5C[C@H](O)[C@@H](N6CCOCC6)C[C@]5(C)[C@H]4CC[C@]3(C)[C@H]2OC(C)=O)CCCC1 | inactive | inactive | inactive | inactive | inactive | inactive | inactive | inactive | inactive | inactive |  | inactive | inactive | inactive |  | 
CC(CNC(=O)c1cccnc1)NC(=O)c1cccnc1 (configuration not stated) | inactive | inactive | inactive | inactive | inactive | inactive | inactive | inactive | inactive | inactive | inactive |  | inactive | inactive | inactive | 
CO/N=C(\C(=O)N[C@@H]1C(=O)N2C(C(=O)O)=C(CSc3nc(C)c(CC(=O)O)s3)CS[C@H]12)c1csc(N)n1 | inactive | inactive | inactive | inactive | inactive | inactive | inactive | inactive | inactive | inactive |  |  | inactive | inactive | inactive | 
FC(F)(F)COCC(F)(F)F | inactive | inactive | inactive | inactive | inactive | inactive | inactive | inactive | inactive |  | inactive | inactive | inactive | inactive | inactive | inactive
CC(C)C[C@@H]1NC(=O)[C@H](CCCN)NC(=O)[C@H](C(C)C)NC(=O)[C@@H]2CCCN2C(=O)[C@@H](Cc2ccccc2)NC(=O)[C@H](CC(C)C)NC(=O)[C@H](CCCN)NC(=O)[C@H](C(C)C)NC(=O)[C@@H]2CCCN2C(=O)[C@@H](Cc2ccccc2)NC1=O (cyclo(V[Orn]L[dF]PV[Orn]L[dF]P)) | inactive | inactive | inactive | inactive | inactive | inactive | inactive | inactive | 23900 nM [inconclusive] (active) | 19000 nM (active) | 376 nM (active) | 75 nM (active) | 94.4 nM (active) | 2680 nM (active) | 1970 nM (active) | 
Cc1ncc(C[n+]2csc(CCOP(=O)(O)O)c2C)c(N)n1 | inactive | inactive | inactive | inactive | inactive | inactive | inactive | inactive | inactive | inactive | inactive | inactive | inactive | inactive | inactive | 
C/C(=C\C(=O)OCCCCCCCCC(=O)O)C[C@@H]1OC[C@H](C[C@@H]2O[C@H]2[C@@H](C)[C@H](C)O)[C@@H](O)[C@H]1O | inactive | inactive | inactive | inactive | inactive | inactive | inactive | inactive | inactive |  | 1500 nM (active) | 1500 nM (active) | 2370 nM (active) | inactive | inactive | inactive
OCl | inactive | inactive | inactive | inactive | inactive | inactive | inactive | inactive | inactive |  | inactive | inactive | inactive | inactive | inactive | 
COc1c(Br)cc(Br)c(C)c1Br | inactive | inactive | inactive | inactive | inactive | inactive | inactive | inactive | inactive | inactive | inactive | inactive | inactive | inactive | inactive | 
CC1CCCC(C)N1NC(=O)c1ccc(Cl)c(S(N)(=O)=O)c1 (configuration not stated) | inactive | inactive | inactive | inactive | inactive | inactive | inactive | inactive | inactive |  | inactive | inactive | inactive | inactive | inactive | inactive
O=C(O)c1cc(=O)c2c3nc4ccccc4oc-3cc(=O)c2[nH]1 | inactive | inactive | inactive | inactive | inactive | inactive | inactive | inactive | inactive | inactive |  | inactive |  | inactive |  | 
